# The supplement of paper PMC7366291
# Counter-ions that a name gives are not always drawn. ± gives the standard deviation of the averaged measurements.
# Test system: Danio rerio Tg(wt1b:EGFP) embryo, pronephros
# Test: fraction of imaged embryos annotated as normal kidney; higher = less nephrotoxic; extreme values may be limits of the assay
# Conditions: 25 µM; exposure: 24-48 hpf
# Outline: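 The value given is the share of embryos in each treatment scored as having a normal kidney. To obtain it, dechorionated Tg(wt1b:EGFP) zebrafish embryos were treated from 24 to 48 hpf at 28.5°C with 25 μM compound in 0.5% DMSO, in 5 mM HEPES-buffered E3 with 0.003% PTU. Pronephroi were imaged by widefield fluorescence (470 nm, 10 z-slices), and every embryo was annotated by hand from maximum projections.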
row,SMILES,fraction of imaged embryos annotated as normal kidney
1,CCN(CC)CCc1nc(-c2ccccc2)no1 [Oxalamine citrate salt],0.917
2,OCc1cc(C(O)CNCCCCCCOCCCCc2ccccc2)ccc1O (configuration not stated) [Salmeterol],0
3,CC(=O)OC(C)C[N+](C)(C)C (configuration not stated) [Methacholine chloride],0.833
4,C=CC[N@@+]12CC[C@@]34c5ccccc5N5/C=C6/[C@H]7C[C@H]8[C@@]9(CC[N@@+]8(CC=C)C/C7=C/CO)c7ccccc7N(/C=C(/[C@@H](C[C@@H]31)/C(=C\CO)C2)[C@H]54)[C@@H]69 [Alcuronium chloride],0.833
5,CC(C)(C)NC[C@H](O)COc1ccccc1C1CCCC1 [Penbutolol sulfate],0.917
6,CS(=O)(=O)OCCCCOS(C)(=O)=O [Busulfan],0.75
7,Cc1c(C)c2c(c(C)c1O)CCC(C)(C(=O)O)O2 (configuration not stated) [Trolox],0.833
8,CN1CCCCC1CCN1c2ccccc2Sc2ccc([S+](C)[O-])cc21 (configuration not stated) [Mesoridazine besylate],0.833
9,COC(=O)[C@H](c1ccccc1Cl)N1CCc2sccc2C1 [Clopidogrel],0.833
10,CN(C)CCC[C@@]1(c2ccc(F)cc2)OCc2cc(C#N)ccc21 [Escitalopram oxalate],0.833
11,Cc1ncc(C[n+]2csc(CCO)c2C)c(N)n1 [Thiamine hydrochloride],0.917
12,C[C@@H]1C[C@H]2[C@@H]3C[C@H](F)C4=CC(=O)C=C[C@]4(C)[C@@]3(Cl)[C@@H](O)C[C@]2(C)[C@H]1C(=O)COC(=O)C(C)(C)C [Clocortolone pivalate],0.167
13,COc1ccccc1O [Guaiacol],0.917
14,CCN(CC)CC(=O)Nc1c(C)cccc1C [Lidocaine hydrochloride],1
15,O=C(Nc1ccccc1)OCC(CN1CCCCC1)OC(=O)Nc1ccccc1 (configuration not stated) [Diperodon hydrochloride],0.818
16,N#Cc1cc(NC(=O)C(=O)O)c(Cl)c(NC(=O)C(=O)O)c1 [Lodoxamide],0.917
17,NC1CCN(c2nc3c(cc2F)c(=O)c(C(=O)O)cn3-c2ccc(F)cc2F)C1 (configuration not stated) [Tosufloxacin hydrochloride],0.833
18,NCCc1ccc(O)c(O)c1 [Dopamine hydrochloride],0.917
19,CO[C@H]1/C=C/O[C@@]2(C)Oc3c(C)c(O)c4c(c3C2=O)C2=NC3(CCN(CC(C)C)CC3)NC2=C(NC(=O)/C(C)=C\C=C\[C@H](C)[C@H](O)[C@@H](C)[C@@H](O)[C@@H](C)[C@H](OC(C)=O)[C@@H]1C)C4=O [Rifabutin],0.583
20,CC(C)NCC(O)c1ccc(NS(C)(=O)=O)cc1 (configuration not stated) [Sotalol hydrochloride],0.8
21,CC[C@@]1(O)C(=O)OCc2c1cc1n(c2=O)Cc2cc3c(CN(C)C)c(O)ccc3nc2-1 [Topotecan],0.727
22,CCOC(=O)[C@H](CCc1ccccc1)N[C@@H](C)C(=O)N1Cc2ccccc2C[C@H]1C(=O)O [Quinapril hydrochloride],1
23,CC(CN(C)C)CN1c2ccccc2CCc2ccccc21 (configuration not stated) [Trimipramine maleate salt],0.833
24,CCn1cc(C(=O)O)c(=O)c2cc(F)c(N3CCNCC3)cc21 [Norfloxacin],1
25,NC(N)=Nc1nc(CSCC/C(N)=N/S(N)(=O)=O)cs1 [Famotidine],0.833
26,CCc1cccc2c3c([nH]c12)C(CC)(CC(=O)O)OCC3 (configuration not stated) [Etodolac],0.636
27,COCCCOc1ccnc(C[S+]([O-])c2nc3ccccc3[nH]2)c1C (configuration not stated) [Rabeprazole Sodium salt],0.75
28,CCc1nc(N)nc(N)c1-c1ccc(Cl)cc1 [Pyrimethamine],0.75

# Test system: Danio rerio Tg(wt1b:EGFP) embryo, pronephros
# Test: pronephric angle neck segment to proximal convoluted tubule (mean of left and right), fold change vs DMSO control; higher = larger pronephric angle
# Conditions: 25 µM; exposure: 24-48 hpf
# Outline: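 Dechorionated Tg(wt1b:EGFP) zebrafish embryos were exposed to 25 μM compound in 0.5% DMSO, HEPES-buffered E3 with 0.003% PTU, from 24 to 48 hpf at 28.5°C. Pronephroi were imaged dorsally in agarose-filled 96-well plates (470 nm, 10 z-slices). On maximum projections, 16 reference points were set manually in Fiji and a macro computed distances and angles. Values more than 2 SD from the feature mean were excluded. Each feature is a fold change relative to the mean of same-day DMSO controls.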
row,SMILES,pronephric angle neck segment
1,CC(C)(Oc1ccc(Cl)cc1)C(=O)O [Clofibric acid],1.001 ± 0.0094
2,Cc1scc2c1N(C(=O)CN1CCN(C)CC1)c1ccccc1NC2=O [Telenzepine dihydrochloride],0.963 ± 0.01
3,Nc1nc2[nH]cc(CCc3ccc(C(=O)N[C@@H](CCC(=O)O)C(=O)O)cc3)c2c(=O)[nH]1 [Pemetrexed disodium],0.972 ± 0.057
4,CCCCCCC[N+](CC)(CC)CCCCc1ccc(Cl)cc1 [Clofilium tosylate],0.9834 ± 0.0086
5,NC[C@H]1O[C@H](O[C@H]2[C@H](O)[C@@H](O[C@H]3O[C@H](CO)[C@@H](O)[C@H](N)[C@H]3O)[C@H](N)C[C@@H]2N)[C@H](N)C[C@@H]1O [Tobramycin],1.01 ± 0.011
6,Clc1ccc(CSC(Cn2ccnc2)c2ccc(Cl)cc2Cl)cc1 (configuration not stated) [Sulconazole nitrate],1.38 ± 0.15
7,CC1(C)S[C@@H]2[C@H](NC(=O)Cc3ccccc3)C(=O)N2[C@H]1C(=O)O [Benzylpenicillin sodium],1.017 ± 0.0055
8,CC(C)(O/N=C(\C(=O)N[C@@H]1C(=O)N2C(C(=O)[O-])=C(C[n+]3ccccc3)CS[C@H]12)c1csc(N)n1)C(=O)O [Ceftazidime pentahydrate],0.961 ± 0.018
9,CCOC(=O)C1=C[C@]2(CC)CCCN3CCc4c(n1c1ccccc41)[C@@H]32 [Vinpocetine],1.05 ± 0.039
10,COc1ccc(Cl)cc1C(=O)NCCc1ccc(S(=O)(=O)NC(=O)NC2CCCCC2)cc1 [Glibenclamide],0.999 ± 0.047
11,CC(=O)c1ccc(S(=O)(=O)NC(=O)NC2CCCCC2)cc1 [Acetohexamide],0.9767 ± 0.0092
12,CCN(CC)CCc1nc(-c2ccccc2)no1 [Oxalamine citrate salt],0.893 ± 0.035
13,OCc1cc(C(O)CNCCCCCCOCCCCc2ccccc2)ccc1O (configuration not stated) [Salmeterol],1.65 ± 0.087
14,CC(=O)OC(C)C[N+](C)(C)C (configuration not stated) [Methacholine chloride],0.972 ± 0.011
15,C=CC[N@@+]12CC[C@@]34c5ccccc5N5/C=C6/[C@H]7C[C@H]8[C@@]9(CC[N@@+]8(CC=C)C/C7=C/CO)c7ccccc7N(/C=C(/[C@@H](C[C@@H]31)/C(=C\CO)C2)[C@H]54)[C@@H]69 [Alcuronium chloride],0.958 ± 0.03
16,CC(C)(C)NC[C@H](O)COc1ccccc1C1CCCC1 [Penbutolol sulfate],1.02 ± 0.02
17,CS(=O)(=O)OCCCCOS(C)(=O)=O [Busulfan],0.943 ± 0.034
18,Cc1c(C)c2c(c(C)c1O)CCC(C)(C(=O)O)O2 (configuration not stated) [Trolox],1 ± 0.014
19,CN1CCCCC1CCN1c2ccccc2Sc2ccc([S+](C)[O-])cc21 (configuration not stated) [Mesoridazine besylate],1.02 ± 0.033
20,COC(=O)[C@H](c1ccccc1Cl)N1CCc2sccc2C1 [Clopidogrel],1.05 ± 0.054

row,SMILES,pronephric angle neck segment
1,CN(C)CCC[C@@]1(c2ccc(F)cc2)OCc2cc(C#N)ccc21 [Escitalopram oxalate],0.941 ± 0.024
2,Cc1ncc(C[n+]2csc(CCO)c2C)c(N)n1 [Thiamine hydrochloride],0.994 ± 0.025
3,C[C@@H]1C[C@H]2[C@@H]3C[C@H](F)C4=CC(=O)C=C[C@]4(C)[C@@]3(Cl)[C@@H](O)C[C@]2(C)[C@H]1C(=O)COC(=O)C(C)(C)C [Clocortolone pivalate],1.077 ± 0.009
4,COc1ccccc1O [Guaiacol],1.02 ± 0.035
5,CCN(CC)CC(=O)Nc1c(C)cccc1C [Lidocaine hydrochloride],0.9342 ± 0.0069
6,O=C(Nc1ccccc1)OCC(CN1CCCCC1)OC(=O)Nc1ccccc1 (configuration not stated) [Diperodon hydrochloride],1.04 ± 0.024
7,N#Cc1cc(NC(=O)C(=O)O)c(Cl)c(NC(=O)C(=O)O)c1 [Lodoxamide],1.05 ± 0.059
8,NC1CCN(c2nc3c(cc2F)c(=O)c(C(=O)O)cn3-c2ccc(F)cc2F)C1 (configuration not stated) [Tosufloxacin hydrochloride],1.038 ± 0.0028
9,NCCc1ccc(O)c(O)c1 [Dopamine hydrochloride],1.011 ± 0.005
10,CO[C@H]1/C=C/O[C@@]2(C)Oc3c(C)c(O)c4c(c3C2=O)C2=NC3(CCN(CC(C)C)CC3)NC2=C(NC(=O)/C(C)=C\C=C\[C@H](C)[C@H](O)[C@@H](C)[C@@H](O)[C@@H](C)[C@H](OC(C)=O)[C@@H]1C)C4=O [Rifabutin],1.06 ± 0.011
11,CC(C)NCC(O)c1ccc(NS(C)(=O)=O)cc1 (configuration not stated) [Sotalol hydrochloride],1.01 ± 0.043
12,CC[C@@]1(O)C(=O)OCc2c1cc1n(c2=O)Cc2cc3c(CN(C)C)c(O)ccc3nc2-1 [Topotecan],1.27 ± 0.062
13,CCOC(=O)[C@H](CCc1ccccc1)N[C@@H](C)C(=O)N1Cc2ccccc2C[C@H]1C(=O)O [Quinapril hydrochloride],0.99 ± 0.015
14,CC(CN(C)C)CN1c2ccccc2CCc2ccccc21 (configuration not stated) [Trimipramine maleate salt],0.972 ± 0.048
15,CCn1cc(C(=O)O)c(=O)c2cc(F)c(N3CCNCC3)cc21 [Norfloxacin],0.9433 ± 0.0086
16,NC(N)=Nc1nc(CSCC/C(N)=N/S(N)(=O)=O)cs1 [Famotidine],0.9801 ± 0.0036
17,CCc1cccc2c3c([nH]c12)C(CC)(CC(=O)O)OCC3 (configuration not stated) [Etodolac],1.13 ± 0.055
18,COCCCOc1ccnc(C[S+]([O-])c2nc3ccccc3[nH]2)c1C (configuration not stated) [Rabeprazole Sodium salt],1.11 ± 0.019
19,CCc1nc(N)nc(N)c1-c1ccc(Cl)cc1 [Pyrimethamine],0.974 ± 0.018
